Reference: PubChem BioAssay AID1159580 (chemical genetic matrix, 2015)
The campaign covered roughly 5,500 compounds. About 2,000 (36%) were called active. Another 18% or so got no clear call; they are omitted. Rule as the data show it: active = normalized growth mostly below about 0.91 (no sharp cut-off); inconclusive = no clear call, values can overlap the other calls; inactive = mostly above about 0.92. The list shows a part of the results.

Assay: chemical genetic growth profiling, strain panel (AID 1159580);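 also: tested at 20 µM; growth read once vehicle control cultures reached saturation at 30 °C; 1 = growth at the plate median or of vehicle wells; lower values mean less growth of the strain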
Details: growth OD

Measured: normalized growth

N#Cc1c(Cl)cccc1Cl
inactive: S. cerevisiae deletion strains, locus YJR075W, strain HOC1, hits give low values 1.02 | S. cerevisiae deletion strains, locus YKL009W, strain mrt4, hits give low values 1.02 | S. cerevisiae deletion strains, locus YKL068W, hits give low values 1.01 | S. cerevisiae deletion strains, locus YKL085W, strain MDH1 (second series), hits give low values 1.01 | S. cerevisiae deletion strains, locus YKL085W, strain MDH1, hits give low values 1.01 | S. cerevisiae deletion strains, locus YKL160W, strain elf1, hits give low values 0.981 | S. cerevisiae deletion strains, locus YKL190W, strain CNB1, hits give low values 1.02 | S. cerevisiae deletion strains, locus YKR001C, strain vps1, hits give low values 1.01 | S. cerevisiae deletion strains, locus YKR026C, strain gcn3, hits give low values 0.982 | S. cerevisiae deletion strains, locus YKR091W, strain srl3, hits give low values 0.978 | S. cerevisiae deletion strains, locus YLL001W, strain dnm1, hits give low values 0.988 | S. cerevisiae deletion strains, locus YLL026W, hits give low values 0.975 | S. cerevisiae deletion strains, locus YLL041C, strain sdh2, hits give low values 0.977 | S. cerevisiae deletion strains, locus YLR027C, strain aat2, hits give low values 0.959 | S. cerevisiae deletion strains, locus YLR039C, strain RIC1, hits give low values 1.01 | S. cerevisiae deletion strains, locus YLR058C, strain SHM2, hits give low values 1.02 | S. cerevisiae deletion strains, locus YLR102C, strain apc9, hits give low values 1.01 | S. cerevisiae deletion strains, locus YLR113W, strain HOG1, hits give low values 0.987 | S. cerevisiae deletion strains, locus YLR221C, strain rsa3, hits give low values 0.971 | S. cerevisiae deletion strains, locus YLR258W, strain gsy2, hits give low values 0.991 | S. cerevisiae deletion strains, locus YLR262C, strain YPT6 (second series), hits give low values 0.999 | S. cerevisiae deletion strains, locus YLR262C, strain YPT6, hits give low values 1.05 | S. cerevisiae deletion strains, locus YLR268W, strain sec22, hits give low values 0.999 | S. cerevisiae deletion strains, locus YLR320W, strain mms22, hits give low values 0.988 | S. cerevisiae deletion strains, locus YLR330W, strain CHS5, hits give low values 1.01 | S. cerevisiae deletion strains, locus YLR342W, strain FKS1 (second series), hits give low values 1.04 | S. cerevisiae deletion strains, locus YLR342W, strain FKS1, hits give low values 0.978 | S. cerevisiae deletion strains, locus YLR357W, strain rsc2, hits give low values 0.978 | S. cerevisiae deletion strains, locus YLR370C, strain arc18, hits give low values 0.965 | S. cerevisiae deletion strains, locus YLR371W, strain rom2, hits give low values 1.01 | S. cerevisiae deletion strains, locus YLR384C, strain iki3, hits give low values 0.975 | S. cerevisiae deletion strains, locus YLR418C, strain cdc73, hits give low values 1.01 | S. cerevisiae deletion strains, locus YML016C, strain PPZ1, hits give low values 1.01 | S. cerevisiae deletion strains, locus YML032C, strain rad52, hits give low values 1.02 | S. cerevisiae deletion strains, locus YML120C, strain ndi1, hits give low values 0.988 | S. cerevisiae deletion strains, locus YML124C, strain tub3, hits give low values 1.01 | S. cerevisiae deletion strains, locus YMR058W, strain fet3, hits give low values 0.968 | S. cerevisiae deletion strains, locus YMR078C, strain ctf18, hits give low values 1.02 | S. cerevisiae deletion strains, locus YMR125W, strain sto1, hits give low values 0.974 | S. cerevisiae deletion strains, locus YMR129W, hits give low values 1.01 | S. cerevisiae deletion strains, locus YMR205C, strain PFK2, hits give low values 1.01 | S. cerevisiae deletion strains, locus YMR223W, strain ubp8, hits give low values 1.01 | S. cerevisiae deletion strains, locus YMR231W, strain pep5, hits give low values 0.982 | S. cerevisiae deletion strains, locus YMR263W, strain SAP30, hits give low values 1.02 | S. cerevisiae deletion strains, locus YMR307W, strain GAS1, hits give low values 1.01 | S. cerevisiae deletion strains, locus YNL067W, strain RPL9B, hits give low values 1.01 | S. cerevisiae deletion strains, locus YNL071W, strain lat1, hits give low values 0.985 | S. cerevisiae deletion strains, locus YNL128W, strain TEP1, hits give low values 1.01 | S. cerevisiae deletion strains, locus YNL153C, strain GIM3, hits give low values 1.01 | S. cerevisiae deletion strains, locus YNL183C, strain NPR1, hits give low values 0.902 | S. cerevisiae deletion strains, locus YNL209W, strain ssb2, hits give low values 0.995 | S. cerevisiae deletion strains, locus YNL233W, strain BNI4, hits give low values 1.02 | S. cerevisiae deletion strains, locus YNL248C, strain rpa49, hits give low values 0.971 | S. cerevisiae deletion strains, locus YNL250W, strain rad50, hits give low values 1.02 | S. cerevisiae deletion strains, locus YNL271C, strain bni1, hits give low values 1.02 | S. cerevisiae deletion strains, locus YNL298W, strain CLA4, hits give low values 1.02 | S. cerevisiae deletion strains, locus YNL307C, strain MCK1, hits give low values 1.01 | S. cerevisiae deletion strains, locus YNL322C, strain KRE1 (second series), hits give low values 0.978 | S. cerevisiae deletion strains, locus YNL322C, strain KRE1, hits give low values 1.01 | S. cerevisiae deletion strains, locus YNR049C, strain mso1, hits give low values 0.958 | S. cerevisiae deletion strains, locus YNR052C, strain pop2, hits give low values 1.02 | S. cerevisiae deletion strains, locus YOL006C, strain TOP1, hits give low values 1.04 | S. cerevisiae deletion strains, locus YOL012C, strain htz1 1.37 | S. cerevisiae deletion strains, locus YOL147C, strain pex11, hits give low values 1.01 | S. cerevisiae deletion strains, locus YOR001W, strain rrp6, hits give low values 0.993 | S. cerevisiae deletion strains, locus YOR061W, strain CKA2, hits give low values 1.01 | S. cerevisiae deletion strains, locus YOR069W, strain VPS5, hits give low values 1 | S. cerevisiae deletion strains, locus YOR070C, strain gyp1, hits give low values 0.991 | S. cerevisiae deletion strains, locus YOR080W, strain dia2, hits give low values 0.963 | S. cerevisiae deletion strains, locus YOR083W, strain WHI5, hits give low values 0.974 | S. cerevisiae deletion strains, locus YOR106W, strain vam3, hits give low values 0.974 | S. cerevisiae deletion strains, locus YOR136W, strain idh2, hits give low values 1.01 | S. cerevisiae deletion strains, locus YOR144C, strain elg1, hits give low values 1.01 | S. cerevisiae deletion strains, locus YOR184W, strain ser1, hits give low values 1.03 | S. cerevisiae deletion strains, locus YOR231W, strain MKK1, hits give low values 0.966 | S. cerevisiae deletion strains, locus YOR265W, strain rbl2, hits give low values 0.966 | S. cerevisiae deletion strains, locus YOR270C, strain vph1, hits give low values 1.01 | S. cerevisiae deletion strains, locus YOR290C, strain snf2, hits give low values 0.985 | S. cerevisiae deletion strains, locus YOR316C, strain cot1, hits give low values 1.01 | S. cerevisiae deletion strains, locus YPL051W, strain arl3, hits give low values 0.995 | S. cerevisiae deletion strains, locus YPL055C, strain LGE1, hits give low values 1.05 | S. cerevisiae deletion strains, locus YPL078C, strain atp4, hits give low values 0.984 | S. cerevisiae deletion strains, locus YPL106C, strain sse1, hits give low values 0.975 | S. cerevisiae deletion strains, locus YPL240C, strain hsp82, hits give low values 0.979 | S. cerevisiae deletion strains, locus YPL241C, strain CIN2, hits give low values 1.01 | S. cerevisiae deletion strains, locus YPL256C, strain CLN2, hits give low values 0.968 | S. cerevisiae deletion strains, locus YPR119W, strain clb2, hits give low values 1.01 | S. cerevisiae deletion strains, locus YPR141C, strain kar3, hits give low values 1.02 | S. cerevisiae deletion strains, locus YPR163C, strain tif3, hits give low values 1.02 | S. cerevisiae deletion strains, locus YPR167C, strain met16, hits give low values 1.02 | S. cerevisiae deletion strains, strain wtn01, hits give low values 1.02 | S. cerevisiae strains, strain wild type, hits give low values 1.01
